# Test results from PubChem BioAssay AID743433 (Vanderbilt Specialized Chemistry Center, 2014).
# Biological target: Metabotropic glutamate receptor 2 (Homo sapiens) (UniProt Q14416)
# Experiment: off-target activity check on mGlu2 receptor – cell-based, GIRK thallium flux, agonist curve fold shift, selectivity assay for mGlu8/mGlu7 PAM project, profiling panel (AID 743433)
# Settings: mGlu2/GIRK cells, agonist CRC shift, agonist EC50 fold shift, at 10 µM
# Chain of Metabotropic glutamate receptor 2 (Homo sapiens) (Q14416 whole entry, looked up): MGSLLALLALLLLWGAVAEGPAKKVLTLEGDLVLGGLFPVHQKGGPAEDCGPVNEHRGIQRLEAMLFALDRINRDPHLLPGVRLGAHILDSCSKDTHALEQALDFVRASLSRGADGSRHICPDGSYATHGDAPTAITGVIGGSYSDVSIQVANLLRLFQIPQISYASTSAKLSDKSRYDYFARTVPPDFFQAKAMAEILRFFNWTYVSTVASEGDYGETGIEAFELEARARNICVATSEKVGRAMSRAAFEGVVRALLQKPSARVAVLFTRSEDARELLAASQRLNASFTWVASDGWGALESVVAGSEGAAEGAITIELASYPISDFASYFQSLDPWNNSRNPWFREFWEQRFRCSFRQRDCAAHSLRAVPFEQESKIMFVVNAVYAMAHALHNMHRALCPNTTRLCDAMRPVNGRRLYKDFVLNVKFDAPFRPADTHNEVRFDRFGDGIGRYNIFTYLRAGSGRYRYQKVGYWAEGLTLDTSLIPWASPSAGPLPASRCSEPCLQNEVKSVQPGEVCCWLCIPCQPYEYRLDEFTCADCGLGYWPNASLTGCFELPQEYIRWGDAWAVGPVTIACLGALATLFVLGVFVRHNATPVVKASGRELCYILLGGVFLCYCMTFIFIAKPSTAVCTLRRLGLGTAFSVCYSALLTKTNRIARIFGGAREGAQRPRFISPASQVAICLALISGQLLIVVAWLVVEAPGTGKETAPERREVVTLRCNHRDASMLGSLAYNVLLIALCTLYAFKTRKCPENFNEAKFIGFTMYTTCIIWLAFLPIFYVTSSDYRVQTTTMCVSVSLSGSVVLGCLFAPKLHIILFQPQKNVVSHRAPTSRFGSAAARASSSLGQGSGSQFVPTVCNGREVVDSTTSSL
smiles,measurement,value
COC(=O)c1ccc(-n2c(C)cc(C(=O)CSc3ccc(NC(C)=O)cc3)c2C)cc1,fold shift,1
